Measured values taken from the supplement of paper PMC10849652.
About 7,900 targets were measured; listed, in parts, are those with a hit and a random draw of the rest. About 0.6% of all pairs of compound and target were hits.

Assays:
Test in all cases: log2 fold change, soluble protein after heating vs DMSO (PISA); higher = thermal stabilisation; K562 cells, 10 uM, 30 min; active = over 0.2 and 3.5 SD of the protein, either way, in both replicates (recomputed)
[1] = compound: CS(=O)(=O)c1ccc(-c2cnc(N)c(C(=O)Nc3ccccc3)n2)cc1
Procedure, shortened: (§1)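 K562 cells at 2×10^6 cells/mL were exposed to 10 μM compound for 30 min, then aliquots were heated for 3 min across 48°C-58°C, pooled, and extracted in PBS containing 0.5% NP-40 at 4°C. The supernatant after 21,000xg for 90 min was taken as soluble protein and measured by TMTpro 16plex LC-MS/MS with channel sums equalised. Thermal stability is reported relative to control samples, with values from duplicates. Fold changes are given on a log2 scale.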

[2] = compound: C[C@@H](Oc1cc(-c2cnn(C3CCNCC3)c2)cnc1N)c1c(Cl)ccc(F)c1Cl [crizotinib]
Procedure, shortened: as §1

[3] = compound: C[C@@H]1COCCN1C2=NC(=NC(=C2)C3(CC3)S(=O)(=O)C)C4=C5C=CNC5=CC=C4
Procedure, shortened: as §1

[4] = compound: C[C@H](C1=CC=C(C=C1)C(=O)NC2=C3C=CNC3=NC=C2)N
Procedure, shortened: as §1

[5] = compound: C[C@H](Nc1ncnc2nc[nH]c12)c1cc2cccc(Cl)c2c(=O)n1-c1ccccc1 [duvelisib]
Procedure, shortened: as §1

[6] = compound: Cc1cc(Nc2cc(CN3CCOCC3)c3nc(C)c(Cc4ccc(Cl)cc4F)n3n2)n[nH]1 [gandotinib]
Procedure, shortened: as §1

[7] = compound: Cc1cc(Nc2cc(N3CCN(C)CC3)nc(Sc3ccc(NC(=O)C4CC4)cc3)n2)n[nH]1 [tozasertib]
Procedure, shortened: as §1

[8] = compound: Cc1cc(SCc2sc(-c3ccc(C(F)(F)F)cc3)nc2C)ccc1OCC(=O)O
Procedure, shortened: as §1

[9] = compound: Cc1ccc(-n2nc(C(C)(C)C)cc2NC(=O)Nc2ccc(OCCN3CCOCC3)c3ccccc23)cc1 [doramapimod]
Procedure, shortened: as §1

[10] = compound: Cc1ccc(C(=O)N(CCCN)[C@@H](c2nc3cc(Cl)ccc3c(=O)n2Cc2ccccc2)C(C)C)cc1 [ispinesib]
Procedure, shortened: as §1

[11] = compound: Cc1ccc(NC(=O)c2ccc(CN3CC[C@H](N(C)C)C3)c(C(F)(F)F)c2)cc1Nc1nccc(-c2cncnc2)n1 [bafetinib]
Procedure, shortened: as §1

[12] = compound: Cc1cccc(CC(=O)N2CCc3c2ccc(-c2cn(C)c4ncnc(N)c24)c3F)n1
Procedure, shortened: as §1

[13] = compound: Cc1cn(-c2cc(NC(=O)c3ccc(C)c(Nc4nccc(-c5cccnc5)n4)c3)cc(C(F)(F)F)c2)cn1 [nilotinib]
Procedure, shortened: as §1

[14] = compound: Cc1nc(Nc2n[nH]c3c2CN(C(=O)N[C@H](CN(C)C)c2ccccc2)C3(C)C)c2sccc2n1
Procedure, shortened: as §1

[15] = compound: Cc1nc(Nc2ncc(C(=O)Nc3c(C)cccc3Cl)s2)cc(N2CCN(CCO)CC2)n1 [dasatinib]
Procedure, shortened: as §1

[16] = compound: Cc1ncc(-c2ccnc(Nc3ccc(S(C)(=O)=O)cc3)n2)n1C(C)C
Procedure, shortened: as §1

[17] = compound: Cn1cc(-c2ccc3c(c2)CCN3C(=O)Cc2cccc(C(F)(F)F)c2)c2c(N)ncnc21
Procedure, shortened: as §1

[18] = compound: Cn1cc(-c2ccc3nnc(C(F)(F)c4ccc5ncccc5c4)n3n2)cn1
Procedure, shortened: as §1

[19] = compound: Cn1cncc1[C@@](N)(c1ccc(Cl)cc1)c1ccc2c(c1)c(-c1cccc(Cl)c1)cc(=O)n2C [tipifarnib]
Procedure, shortened: as §1

[20] = compound: FC(F)(F)c1ccc(/C=C/c2nc(COc3ccc(CCCCn4ccnn4)cc3)co2)cc1 [mubritinib]
Procedure, shortened: as §1

Measured: log2 fold change

AKT2 (UniProt P31751)
inactive: [1] 0.035 | [2] -0.18 | [3] -0.211 | [4] 0.051 | [5] 0.039 | [6] -0.233 | [7] -0.075 | [8] 0.113 | [9] 0.015 | [10] -0.083 | [11] 0.021 | [12] 0.049 | [13] -0.037 | [14] -0.144 | [15] -0.145 | [16] -0.108 | [17] 0.019 | [18] -0.034 | [19] -0.185 | [20] 0.037

ADK (UniProt P55263)
inactive: [1] 0.144 | [2] 0.275 | [3] 0.034 | [4] -0.105 | [5] 0.114 | [6] 0.276 | [7] 0.015 | [8] -0.061 | [9] -0.039 | [10] 0.112 | [11] 0.201 | [12] 0 | [13] 0.122 | [14] 0.208 | [16] 0.07 | [17] 0.006 | [18] 0.241 | [19] 0.291 | [20] 0.037
active: [15] 0.387

ACP1 isoform 2 (UniProt P24666)
Sequence of UniProt P24666 (P24666 whole entry, looked up): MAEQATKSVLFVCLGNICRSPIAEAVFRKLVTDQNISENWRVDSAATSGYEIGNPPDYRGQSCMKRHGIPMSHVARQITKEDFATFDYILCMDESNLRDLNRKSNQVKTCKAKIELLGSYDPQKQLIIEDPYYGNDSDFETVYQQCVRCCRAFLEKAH
inactive: [1] 0.008 | [2] -0.079 | [3] 0.016 | [4] 0.15 | [5] 0.004 | [6] -0.137 | [7] -0.09 | [8] 0.12 | [9] 0.033 | [10] -0.041 | [11] 0.037 | [12] 0.036 | [13] 0.039 | [14] -0.063 | [15] -0.126 | [16] -0.049 | [17] -0.044 | [18] 0.022 | [19] -0.146 | [20] 0.042

AMFR (UniProt Q9UKV5)
Sequence of UniProt Q9UKV5 (Q9UKV5 whole entry, looked up): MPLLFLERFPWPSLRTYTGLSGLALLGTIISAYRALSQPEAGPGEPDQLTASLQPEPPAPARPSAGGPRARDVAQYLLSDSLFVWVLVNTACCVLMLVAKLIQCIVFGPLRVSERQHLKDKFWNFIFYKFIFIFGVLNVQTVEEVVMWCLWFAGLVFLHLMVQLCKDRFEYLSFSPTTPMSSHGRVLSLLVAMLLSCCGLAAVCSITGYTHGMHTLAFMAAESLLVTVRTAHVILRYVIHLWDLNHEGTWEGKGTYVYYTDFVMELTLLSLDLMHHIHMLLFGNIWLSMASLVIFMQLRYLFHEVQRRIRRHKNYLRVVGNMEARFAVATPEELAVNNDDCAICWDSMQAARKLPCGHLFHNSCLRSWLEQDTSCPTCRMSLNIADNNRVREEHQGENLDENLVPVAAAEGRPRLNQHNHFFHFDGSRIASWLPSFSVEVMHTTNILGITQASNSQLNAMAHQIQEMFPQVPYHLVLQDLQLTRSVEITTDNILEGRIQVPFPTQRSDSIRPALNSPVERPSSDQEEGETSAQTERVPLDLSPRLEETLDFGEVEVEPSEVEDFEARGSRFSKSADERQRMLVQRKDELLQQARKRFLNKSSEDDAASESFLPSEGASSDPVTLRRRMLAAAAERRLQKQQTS
active: [10] -0.331
inactive: [1] -0.008 | [2] -0.04 | [3] 0.018 | [4] -0.034 | [5] 0.028 | [6] 0.012 | [7] -0.029 | [8] 0.071 | [9] 0.057 | [11] -0.095 | [12] 0.099 | [13] -0.051 | [14] -0.016 | [15] -0.094 | [16] 0.049 | [17] 0.029 | [18] -0.06 | [19] 0.05 | [20] -0.018

BRD8 (UniProt Q9H0E9)
inactive: [1] 0 | [2] -0.021 | [3] 0.018 | [4] 0.06 | [5] -0.009 | [6] -0.013 | [7] 0.046 | [8] -0.054 | [9] 0.023 | [10] -0.022 | [11] -0.032 | [12] -0.072 | [13] -0.01 | [14] -0.055 | [15] 0.057 | [16] -0.019 | [17] 0.018 | [18] -0.028 | [19] 0.054 | [20] 0.011

ADH5 (UniProt P11766)
inactive: [1] -0.021 | [2] 0.033 | [3] 0.032 | [4] -0.033 | [5] -0.002 | [6] -0.014 | [7] -0.003 | [8] -0.031 | [9] -0.033 | [10] -0.003 | [11] -0.009 | [12] 0.006 | [13] -0.013 | [14] 0.023 | [15] 0.036 | [16] 0.013 | [17] 0.021 | [18] -0.006 | [19] -0.029 | [20] 0.028

ATP13A3 (UniProt Q9H7F0)
inactive: [1] 0.076 | [2] -0.251 | [3] -0.037 | [4] 0.056 | [5] 0.09 | [6] 0 | [7] -0.118 | [8] -0.043 | [9] 0.045 | [10] -0.251 | [11] -0.067 | [12] 0.116 | [13] -0.015 | [14] -0.06 | [15] 0.008 | [16] 0.024 | [17] -0.099 | [18] 0.002 | [19] 0.098 | [20] -0.049

BCL9L (UniProt Q86UU0)
inactive: [1] 0.029 | [2] 0.085 | [3] 0.018 | [4] -0.002 | [5] -0.011 | [6] 0.097 | [7] -0.076 | [8] -0.112 | [9] 0.006 | [10] 0.025 | [11] 0.043 | [12] 0 | [13] -0.046 | [14] -0.064 | [15] 0.018 | [16] 0.053 | [17] -0.013 | [18] -0.031 | [19] 0.014 | [20] 0.026

AGO1 (UniProt Q9UL18)
inactive: [1] -0.071 | [2] -0.064 | [3] -0.007 | [4] 0.006 | [5] -0.116 | [6] 0.094 | [7] -0.153 | [8] 0.002 | [9] -0.066 | [10] 0.125 | [11] -0.036 | [12] -0.085 | [13] 0.185 | [14] 0.34 | [15] -0.019 | [16] -0.164 | [17] -0.073 | [18] -0.133 | [19] 0.057 | [20] -0.066

ATP6V0A2 (UniProt Q9Y487)
inactive: [1] -0.002 | [2] -0.197 | [3] -0.048 | [4] 0.07 | [5] -0.062 | [6] -0.006 | [7] 0.014 | [8] 0.064 | [9] 0.09 | [10] -0.18 | [11] -0.041 | [12] 0.007 | [13] 0.035 | [14] 0.006 | [15] -0.006 | [16] -0.077 | [17] -0.019 | [18] 0.027 | [19] 0.008 | [20] -0.019

ARAF (UniProt P10398)
active: [14] -0.236
inactive: [1] 0.012 | [2] -0.093 | [3] 0.059 | [4] 0.112 | [5] -0.009 | [6] 0.039 | [7] -0.074 | [8] 0.081 | [9] -0.035 | [10] -0.051 | [11] -0.015 | [12] 0.01 | [13] -0.021 | [15] -0.031 | [16] 0.009 | [17] 0.007 | [18] -0.003 | [19] 0.144 | [20] -0.092

ATP9B (UniProt O43861)
Sequence of UniProt O43861 (O43861 whole entry, looked up): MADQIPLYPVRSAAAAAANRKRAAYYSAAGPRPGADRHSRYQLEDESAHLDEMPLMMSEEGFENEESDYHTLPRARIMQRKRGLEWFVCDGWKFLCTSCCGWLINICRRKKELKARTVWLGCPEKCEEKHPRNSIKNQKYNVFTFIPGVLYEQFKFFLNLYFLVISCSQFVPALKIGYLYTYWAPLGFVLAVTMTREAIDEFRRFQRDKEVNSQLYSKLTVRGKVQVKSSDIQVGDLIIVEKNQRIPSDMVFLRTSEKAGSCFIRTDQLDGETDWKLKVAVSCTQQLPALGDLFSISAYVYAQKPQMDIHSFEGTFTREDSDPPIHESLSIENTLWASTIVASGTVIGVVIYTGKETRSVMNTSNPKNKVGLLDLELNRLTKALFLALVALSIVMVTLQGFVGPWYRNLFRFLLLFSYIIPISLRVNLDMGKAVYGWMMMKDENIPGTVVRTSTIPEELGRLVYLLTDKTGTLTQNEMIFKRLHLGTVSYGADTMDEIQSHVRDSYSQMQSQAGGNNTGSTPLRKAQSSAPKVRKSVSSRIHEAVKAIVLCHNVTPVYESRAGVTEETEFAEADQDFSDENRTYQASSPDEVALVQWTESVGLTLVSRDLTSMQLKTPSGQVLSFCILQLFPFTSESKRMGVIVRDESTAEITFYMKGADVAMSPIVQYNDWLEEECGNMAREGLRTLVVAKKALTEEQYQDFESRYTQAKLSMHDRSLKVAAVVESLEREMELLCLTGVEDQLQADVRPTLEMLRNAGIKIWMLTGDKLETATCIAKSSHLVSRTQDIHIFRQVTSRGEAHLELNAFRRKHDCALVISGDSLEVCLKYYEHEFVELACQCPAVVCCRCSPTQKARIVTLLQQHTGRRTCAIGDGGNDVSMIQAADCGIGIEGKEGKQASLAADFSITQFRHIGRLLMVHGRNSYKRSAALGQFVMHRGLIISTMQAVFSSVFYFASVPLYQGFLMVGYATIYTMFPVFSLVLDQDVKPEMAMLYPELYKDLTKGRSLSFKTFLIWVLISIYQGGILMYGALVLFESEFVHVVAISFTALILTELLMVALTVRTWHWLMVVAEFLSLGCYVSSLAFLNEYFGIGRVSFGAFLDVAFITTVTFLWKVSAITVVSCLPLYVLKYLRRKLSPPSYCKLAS
inactive: [1] 0.281 | [2] -0.033 | [3] -0.066 | [4] -0.098 | [5] 0.029 | [6] -0.053 | [7] 0.004 | [8] 0 | [9] 0.015 | [10] -0.208 | [11] -0.042 | [12] -0.042 | [13] -0.147 | [14] -0.149 | [15] -0.067 | [16] 0.038 | [17] 0.037 | [18] -0.096 | [19] 0.121 | [20] 0.069

AP2A2 isoform 2 (UniProt O94973)
Sequence of UniProt O94973 (O94973 whole entry, looked up): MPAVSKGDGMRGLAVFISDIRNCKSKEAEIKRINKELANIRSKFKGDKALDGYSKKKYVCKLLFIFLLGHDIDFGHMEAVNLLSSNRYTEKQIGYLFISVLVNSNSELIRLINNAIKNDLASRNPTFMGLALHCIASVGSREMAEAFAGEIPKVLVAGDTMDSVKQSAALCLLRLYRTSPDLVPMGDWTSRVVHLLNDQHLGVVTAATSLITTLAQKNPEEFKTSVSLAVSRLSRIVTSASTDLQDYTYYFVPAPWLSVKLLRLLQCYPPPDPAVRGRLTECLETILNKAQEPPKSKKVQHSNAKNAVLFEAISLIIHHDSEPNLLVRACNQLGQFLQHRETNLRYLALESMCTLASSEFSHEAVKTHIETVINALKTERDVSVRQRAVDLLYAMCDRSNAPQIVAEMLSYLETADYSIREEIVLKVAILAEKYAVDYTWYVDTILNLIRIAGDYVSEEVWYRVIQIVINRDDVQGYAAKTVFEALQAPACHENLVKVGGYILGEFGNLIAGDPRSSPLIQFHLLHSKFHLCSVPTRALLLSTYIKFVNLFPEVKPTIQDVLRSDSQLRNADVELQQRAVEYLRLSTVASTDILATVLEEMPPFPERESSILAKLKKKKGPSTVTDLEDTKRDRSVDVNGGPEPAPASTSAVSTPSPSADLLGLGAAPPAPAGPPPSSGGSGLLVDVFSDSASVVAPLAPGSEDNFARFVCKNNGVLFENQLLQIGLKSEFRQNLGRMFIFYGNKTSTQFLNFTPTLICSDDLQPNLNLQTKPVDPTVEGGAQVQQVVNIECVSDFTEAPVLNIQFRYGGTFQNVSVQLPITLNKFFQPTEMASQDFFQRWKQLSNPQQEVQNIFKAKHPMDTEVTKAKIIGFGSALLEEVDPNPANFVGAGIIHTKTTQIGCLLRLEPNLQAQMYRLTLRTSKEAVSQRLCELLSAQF
inactive: [1] 0.022 | [2] -0.076 | [3] -0.033 | [4] -0.186 | [5] 0.009 | [6] -0.057 | [7] -0.091 | [8] -0.021 | [9] 0.03 | [10] 0.024 | [11] 0.02 | [12] 0.031 | [13] -0.027 | [14] 0.009 | [15] 0.062 | [16] -0.018 | [17] 0.006 | [18] -0.074 | [19] -0.006 | [20] 0.035

AHSA1 (UniProt O95433)
inactive: [1] 0.035 | [2] 0.034 | [3] 0.058 | [4] -0.026 | [5] 0.027 | [6] -0.077 | [7] 0.015 | [8] 0.023 | [9] -0.029 | [10] -0.003 | [11] -0.059 | [12] 0.013 | [13] -0.052 | [14] -0.035 | [15] -0.096 | [16] -0.018 | [17] 0.065 | [18] 0.009 | [19] -0.056 | [20] 0.038

ARFRP1 (UniProt Q13795)
inactive: [1] -0.024 | [2] -0.004 | [3] 0.091 | [4] -0.027 | [5] 0.019 | [6] -0.159 | [7] -0.03 | [8] -0.069 | [9] 0.003 | [10] 0.027 | [11] 0.025 | [13] -0.061 | [14] -0.014 | [15] -0.017 | [16] 0.112 | [17] 0.11 | [18] -0.003 | [19] -0.069 | [20] -0.019
active: [12] 0.327

AGRN (UniProt O00468)
Sequence of UniProt O00468 (O00468 whole entry, looked up): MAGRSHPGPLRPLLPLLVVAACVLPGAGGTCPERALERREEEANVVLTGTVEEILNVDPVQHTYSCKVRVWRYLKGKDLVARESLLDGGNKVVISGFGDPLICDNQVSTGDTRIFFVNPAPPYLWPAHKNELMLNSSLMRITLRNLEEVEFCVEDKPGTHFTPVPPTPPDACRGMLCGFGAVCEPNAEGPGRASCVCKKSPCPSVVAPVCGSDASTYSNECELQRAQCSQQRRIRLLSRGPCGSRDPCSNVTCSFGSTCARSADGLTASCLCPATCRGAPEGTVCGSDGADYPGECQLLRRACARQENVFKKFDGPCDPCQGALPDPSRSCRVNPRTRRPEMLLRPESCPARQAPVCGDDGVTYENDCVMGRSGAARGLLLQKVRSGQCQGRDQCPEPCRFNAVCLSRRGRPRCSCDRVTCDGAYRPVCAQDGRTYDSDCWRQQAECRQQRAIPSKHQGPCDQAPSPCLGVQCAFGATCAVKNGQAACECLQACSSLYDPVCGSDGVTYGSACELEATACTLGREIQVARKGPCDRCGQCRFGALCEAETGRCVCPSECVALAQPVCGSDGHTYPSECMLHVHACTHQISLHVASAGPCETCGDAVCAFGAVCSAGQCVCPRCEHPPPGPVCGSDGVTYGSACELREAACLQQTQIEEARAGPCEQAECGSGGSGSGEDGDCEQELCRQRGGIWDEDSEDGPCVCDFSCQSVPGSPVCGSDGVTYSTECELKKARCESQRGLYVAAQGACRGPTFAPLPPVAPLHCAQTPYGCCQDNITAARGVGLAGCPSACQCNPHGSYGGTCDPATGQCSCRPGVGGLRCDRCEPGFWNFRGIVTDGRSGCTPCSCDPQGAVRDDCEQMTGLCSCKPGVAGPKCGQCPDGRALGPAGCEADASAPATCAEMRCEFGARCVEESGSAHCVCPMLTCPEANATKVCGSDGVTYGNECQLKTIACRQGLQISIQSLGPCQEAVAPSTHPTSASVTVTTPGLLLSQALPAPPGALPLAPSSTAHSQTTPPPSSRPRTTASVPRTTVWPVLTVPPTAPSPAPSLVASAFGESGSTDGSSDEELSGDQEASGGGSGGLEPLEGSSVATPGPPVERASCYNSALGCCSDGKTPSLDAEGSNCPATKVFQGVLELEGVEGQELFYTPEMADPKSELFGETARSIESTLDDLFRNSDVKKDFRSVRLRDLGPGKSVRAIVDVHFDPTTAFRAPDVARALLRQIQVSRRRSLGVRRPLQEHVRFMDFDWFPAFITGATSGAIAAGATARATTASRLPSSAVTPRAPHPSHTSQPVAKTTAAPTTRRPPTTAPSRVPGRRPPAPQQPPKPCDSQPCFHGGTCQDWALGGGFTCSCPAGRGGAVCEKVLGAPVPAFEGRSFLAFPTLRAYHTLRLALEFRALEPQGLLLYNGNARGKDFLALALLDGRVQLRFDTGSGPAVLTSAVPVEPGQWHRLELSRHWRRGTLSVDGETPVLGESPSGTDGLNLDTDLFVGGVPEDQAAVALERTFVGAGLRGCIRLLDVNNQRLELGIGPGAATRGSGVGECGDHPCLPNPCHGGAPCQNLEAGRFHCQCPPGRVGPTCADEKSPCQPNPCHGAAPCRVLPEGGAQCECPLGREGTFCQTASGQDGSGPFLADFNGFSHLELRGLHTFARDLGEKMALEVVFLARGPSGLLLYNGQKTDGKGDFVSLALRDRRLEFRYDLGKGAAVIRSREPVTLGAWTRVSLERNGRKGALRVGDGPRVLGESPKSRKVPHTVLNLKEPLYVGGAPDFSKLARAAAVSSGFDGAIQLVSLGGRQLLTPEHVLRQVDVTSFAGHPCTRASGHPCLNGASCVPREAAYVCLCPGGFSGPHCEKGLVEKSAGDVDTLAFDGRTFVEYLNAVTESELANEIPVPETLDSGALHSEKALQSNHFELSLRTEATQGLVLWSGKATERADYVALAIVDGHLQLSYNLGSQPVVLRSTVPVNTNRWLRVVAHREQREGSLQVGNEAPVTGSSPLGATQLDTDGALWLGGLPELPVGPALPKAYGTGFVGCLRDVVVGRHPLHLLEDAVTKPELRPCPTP
inactive: [1] -0.078 | [2] -0.01 | [3] -0.073 | [4] -0.021 | [5] -0.162 | [6] -0.012 | [7] 0.026 | [8] 0.24 | [9] 0.062 | [10] 0.009 | [11] 0.006 | [12] 0.001 | [13] -0.034 | [14] -0.035 | [15] 0.355 | [16] -0.086 | [17] 0.03 | [18] 0.162 | [19] 0.165 | [20] -0.079
